Assay results published in paper PMC4336329 (PLoS ONE, 2015).
The whole screen tested about 310,000 compounds, of which about 14,000 (4.5%) showed an effect of 50% or more. Effects have a minus sign here. The sample holds strong results, similar compounds and a random draw of the others, so the mix is not that of the screen.

Molecular target: human ether-à-go-go-related gene (hERG) potassium channel (human, UniProt Q12809)
Assay: primary screen, population patch clamp on CHO cells stably expressing hERG; higher = less effect of the substance
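Note: peak tail current of the secondary pulse compared with the same well before compound.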

Chain of human ether-à-go-go-related gene (hERG) potassium channel (Q12809 whole entry, looked up): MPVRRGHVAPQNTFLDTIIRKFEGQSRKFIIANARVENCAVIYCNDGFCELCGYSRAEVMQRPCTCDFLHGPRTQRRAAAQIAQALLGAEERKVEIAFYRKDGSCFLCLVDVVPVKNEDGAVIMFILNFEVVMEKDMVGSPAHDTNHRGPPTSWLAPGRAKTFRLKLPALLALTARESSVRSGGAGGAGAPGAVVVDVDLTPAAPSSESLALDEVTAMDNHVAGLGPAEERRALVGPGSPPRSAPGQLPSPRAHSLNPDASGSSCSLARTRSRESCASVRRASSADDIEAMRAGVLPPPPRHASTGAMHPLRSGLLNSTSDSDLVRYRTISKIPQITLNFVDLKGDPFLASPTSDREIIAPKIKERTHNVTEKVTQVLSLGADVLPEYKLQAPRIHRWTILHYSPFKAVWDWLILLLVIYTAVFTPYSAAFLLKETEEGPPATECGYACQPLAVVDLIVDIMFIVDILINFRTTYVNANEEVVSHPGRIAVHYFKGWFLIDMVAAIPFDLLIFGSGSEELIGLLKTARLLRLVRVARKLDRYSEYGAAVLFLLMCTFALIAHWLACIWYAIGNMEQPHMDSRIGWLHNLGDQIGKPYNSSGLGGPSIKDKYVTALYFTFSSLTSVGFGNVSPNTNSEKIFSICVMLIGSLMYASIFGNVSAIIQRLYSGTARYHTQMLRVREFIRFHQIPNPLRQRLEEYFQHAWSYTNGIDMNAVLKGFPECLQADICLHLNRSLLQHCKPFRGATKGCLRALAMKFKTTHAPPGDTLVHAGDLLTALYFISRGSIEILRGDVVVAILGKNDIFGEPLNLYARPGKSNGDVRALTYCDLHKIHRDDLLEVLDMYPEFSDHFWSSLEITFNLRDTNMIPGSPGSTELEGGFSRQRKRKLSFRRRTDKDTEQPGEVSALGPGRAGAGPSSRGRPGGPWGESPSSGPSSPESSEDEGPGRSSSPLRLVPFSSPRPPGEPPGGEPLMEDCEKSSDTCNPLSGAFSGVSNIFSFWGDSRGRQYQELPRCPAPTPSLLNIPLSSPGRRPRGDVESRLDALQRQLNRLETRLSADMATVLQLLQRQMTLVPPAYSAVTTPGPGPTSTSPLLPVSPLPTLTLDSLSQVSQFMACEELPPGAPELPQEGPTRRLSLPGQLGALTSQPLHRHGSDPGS

Question: How did the “hERG current change (%, negative = inhibition) at 10uM” value turn out when CN(C)c1ccc(/C=C/c2cccc[n+]2[O-])cc1 was run?
Answer: 19.7%

Question: CCCN1C2CCCC1CC(NC(=O)c1ccc(C(C)(C)C)cc1)C2 (stereo not shown) was tested. Which “hERG current change (%, negative = inhibition) at 10uM” value did it give?
Answer: -37.1%

Question: Which “hERG current change (%, negative = inhibition) at 10uM” value does the source give for CC(=O)Oc1ccc(NC(=O)Cc2ccccc2)cc1 here?
Answer: 24.9%

Question: O=C(C[n+]1cc(-c2ccccc2)n2c1CCCCC2)c1ccc(Cl)cc1.[Br-] was tested. Which “hERG current change (%, negative = inhibition) at 10uM” value did it give?
Answer: -23.4%

Question: With CN1CCC(N(C)C(=S)Nc2ccc(F)cc2)CC1 as the compound, how does the “hERG current change (%, negative = inhibition) at 10uM” value read?
Answer: 21.3%

Question: With COc1cc(C(=O)N2CCC(n3c(C)nc4cc(F)ccc43)CC2)cc(OC)c1OC as the compound, how does the “hERG current change (%, negative = inhibition) at 10uM” value read?
Answer: -8.07%

Question: For CCN(C(=S)Nc1cccc(C)c1)c1ccccc1, which “hERG current change (%, negative = inhibition) at 10uM” value is on record?
Answer: 13.2%

Question: With CNc1c([N+](=O)[O-])cnn1-c1cccc(Cl)n1 as the compound, how does the “hERG current change (%, negative = inhibition) at 10uM” value read?
Answer: 14.4%

Question: For CCc1ccc(NC(=O)CN2CC(c3ccccc3)CC2=O)cc1 (stereo not shown), which “hERG current change (%, negative = inhibition) at 10uM” value is on record?
Answer: -27.6%

Question: O=C(Nc1ccc2nc3ccccc3nc2c1)c1ccc(Br)cc1 was tested. Which “hERG current change (%, negative = inhibition) at 10uM” value did it give?
Answer: 17.9%

Question: CCOC(=O)c1cnc2ccc(Cl)cc2c1NCCN(C)C was tested. Which “hERG current change (%, negative = inhibition) at 10uM” value did it give?
Answer: -22.8%

Question: Which “hERG current change (%, negative = inhibition) at 10uM” value does the source give for CC(=O)Oc1ccc(/C=C(\NC(=O)c2ccco2)C(=O)Nc2ccc(C(C)=O)cc2)cc1 here?
Answer: -26.2%

Question: For Fc1cccc(CSc2ccc3nnc(-c4cccnc4)n3n2)c1, which “hERG current change (%, negative = inhibition) at 10uM” value is on record?
Answer: -69%

Question: For Cc1cc(C)nc(-n2nc(C)cc2NC(=O)CNC2CCCCC2)n1, which “hERG current change (%, negative = inhibition) at 10uM” value is on record?
Answer: -52.4%

Question: COc1cccc(N(CC(=O)NC2CCCC2)C(=O)CCC(=O)Nc2cc(C)on2)c1 was tested. Which “hERG current change (%, negative = inhibition) at 10uM” value did it give?
Answer: -16.4%

Question: Which “hERG current change (%, negative = inhibition) at 10uM” value does the source give for Cc1ccc(N(CC(=O)NCc2ccco2)C(=O)CCC(=O)Nc2nccs2)c(C)c1 here?
Answer: -22.5%

Question: Which “hERG current change (%, negative = inhibition) at 10uM” value does the source give for CCOC(=O)N1CCN(C(=O)CSc2nnc(CNC(=O)c3ccccc3F)o2)CC1 here?
Answer: 6.37%

Question: With COC(=O)c1cc(Cl)nc2ccccc12 as the compound, how does the “hERG current change (%, negative = inhibition) at 10uM” value read?
Answer: -7.89%

Question: Which “hERG current change (%, negative = inhibition) at 10uM” value does the source give for O=[N+]([O-])c1ccc(Sc2ccccc2)nc1 here?
Answer: 8.82%

Question: Cc1ccc(S(=O)(=O)N2CCN(CC(=O)Nc3ccc(N4CCOCC4)cc3)CC2)cc1C was tested. Which “hERG current change (%, negative = inhibition) at 10uM” value did it give?
Answer: -11.5%

Question: Which “hERG current change (%, negative = inhibition) at 10uM” value does the source give for O=C(c1ccc(F)cc1)C1CCN(Cc2cn[nH]c2-c2ccccc2)CC1 here?
Answer: -78.8%

Question: With CCCCc1cc(=O)oc2c(C)c(OCC(=O)N3CCC(C(=O)O)(c4ccccc4)CC3)ccc12 as the compound, how does the “hERG current change (%, negative = inhibition) at 10uM” value read?
Answer: 6.82%

Question: With COC(=O)c1cc(NC(=O)CN(c2ccccc2OC)S(=O)(=O)c2ccccc2)ccc1Cl as the compound, how does the “hERG current change (%, negative = inhibition) at 10uM” value read?
Answer: 1.44%

Question: With O=C(NC1CCCc2ccccc21)c1ccc(Br)cc1 (stereo not shown) as the compound, how does the “hERG current change (%, negative = inhibition) at 10uM” value read?
Answer: -7.78%

Question: Which “hERG current change (%, negative = inhibition) at 10uM” value does the source give for OC(C#CCN1CCCC1)(c1ccccc1)c1cccc(F)c1 (stereo not shown) here?
Answer: -16.7%

Question: Which “hERG current change (%, negative = inhibition) at 10uM” value does the source give for Cc1nc(N2CCN(C(=O)c3ccc(Cl)cc3)CC2)c(C#N)c2c1COC(C)(C)C2 here?
Answer: -60.8%

Question: How did the “hERG current change (%, negative = inhibition) at 10uM” value turn out when O=C(Nc1ccccn1)c1ccc(Cl)c(S(=O)(=O)N2CCCCCC2)c1 was run?
Answer: -32.7%

Question: For Cc1nc2ccc([N+](=O)[O-])cc2[nH]1, which “hERG current change (%, negative = inhibition) at 10uM” value is on record?
Answer: 7.21%

Question: With N/C(Cc1ccc([N+](=O)[O-])cc1)=N\OC(=O)c1ccc([N+](=O)[O-])cc1 as the compound, how does the “hERG current change (%, negative = inhibition) at 10uM” value read?
Answer: -57.6%

Question: Which “hERG current change (%, negative = inhibition) at 10uM” value does the source give for COc1cc(NC(=O)NCC2CCN(Cc3ccccc3C)CC2)cc(OC)c1OC here?
Answer: -2.71%

Question: Which “hERG current change (%, negative = inhibition) at 10uM” value does the source give for COc1ccc(-c2noc(CCCC(=O)Nc3cccnc3)n2)cc1OC here?
Answer: -6.97%

Question: How did the “hERG current change (%, negative = inhibition) at 10uM” value turn out when COc1ccc(C(=O)N(C)Cc2ccccn2)cc1OC1CCN(C(C)C)CC1 was run?
Answer: 9.45%

Question: Which “hERG current change (%, negative = inhibition) at 10uM” value does the source give for CCOC(=O)CNC(=O)CSc1nnc(-c2cccc(C)c2)n1-c1ccc(OC)cc1 here?
Answer: -62%

Question: How did the “hERG current change (%, negative = inhibition) at 10uM” value turn out when O=C(COc1ccccc1O)N1CCN(C(=O)c2ccco2)CC1 was run?
Answer: -24.8%

Question: Which “hERG current change (%, negative = inhibition) at 10uM” value does the source give for CC1CC(C)CN(c2ncnc3c2cnn3C)C1 (stereo not shown) here?
Answer: -69.8%

Question: c1ccc(CN2CCC(N3CCN(Cc4ccc5c(c4)OCO5)CC3)CC2)cc1 was tested. Which “hERG current change (%, negative = inhibition) at 10uM” value did it give?
Answer: -39.8%

Question: For CCN(CC)S(=O)(=O)c1ccc(N2CCOCC2)c(NC(=O)c2cccc3c(=O)c(C)c(-c4ccccc4)oc23)c1, which “hERG current change (%, negative = inhibition) at 10uM” value is on record?
Answer: -55%

Question: With CCN(CC)CCN(C(=O)c1cc2ccccc2cc1OC)c1nc2ccc(OC)cc2s1.Cl as the compound, how does the “hERG current change (%, negative = inhibition) at 10uM” value read?
Answer: -13.4%

Question: How did the “hERG current change (%, negative = inhibition) at 10uM” value turn out when CCCN1C=CC(=CC=C(C#N)C#N)C=C1 was run?
Answer: -3.42%

Question: Which “hERG current change (%, negative = inhibition) at 10uM” value does the source give for O=C(CNC(=O)Cc1cccc2ccccc12)NCc1ccccc1F here?
Answer: 14.8%

Question: Which “hERG current change (%, negative = inhibition) at 10uM” value does the source give for Cc1ccc(-n2nc3c(c2NC(=O)c2ccco2)CS(=O)C3)cc1 (stereo not shown) here?
Answer: -8.69%

Question: How did the “hERG current change (%, negative = inhibition) at 10uM” value turn out when C#CCOCCOCCOCCNc1nc(N2CCOCC2)nc(N2CCN(C(=O)CCCCCCCCCCNC(=O)[C@H](CO)n3cc(CCCSC)nn3)CC2)n1 was run?
Answer: -0.214%

Question: How did the “hERG current change (%, negative = inhibition) at 10uM” value turn out when OCCC1CN(Cc2cccc(OC3CCCC3)c2)CCN1Cc1ccsc1 (stereo not shown) was run?
Answer: -70%
